# ± gives the standard deviation.
# How the values were obtained:
# [1] = test system: MILI (PIWIL2) piRISC loaded with piRNA #1 (26 nt); assay: pre-steady-state target cleavage rate (min^-1); guide: piRNA #1 5'p-UGAGGUAGUAGGUUGUAUAGUAUCCA; higher = faster piRNA-guided slicing of the target; details: auxiliary factor: 500 nM mouse GTSF1;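 further: 1 nM active piRISC with 0.1 nM target library at 33 °C single turnover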
# Outline: (§1)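 Cleave-'n-Seq measured uncleaved targets by sequencing after a transcribed, DNA-blocked target RNA library […] was mixed with 1 nM active affinity-purified piRISC holding one synthetic guide, with or without 500 nM GTSF1 partner protein, at 33 °C in HEPES–potassium acetate buffer for 0–8 or 0–960 min. Counts were normalised to depth and to weakly complementary targets, three trials were pooled, and k3 was capped at 0.0001 min^-1. A burst-and-steady-state fit gave the pre-steady-state cleavage rate.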
# [2] = test system: EfPiwi piRISC loaded with piRNA #1 (26 nt); assay: pre-steady-state target cleavage rate (min^-1); auxiliary factor: 500 nM Ephydatia muelleri Gtsf1; guide: piRNA #1 5'p-UGAGGUAGUAGGUUGUAUAGUAUCCA; MIWI and MILI are mouse PIWI proteins and EfPiwi is from a freshwater sponge; tags in brackets are library labels; higher = faster piRNA-guided slicing of the target
# Outline: as §1
Sequence,pre-steady-state target cleavage rate [1],pre-steady-state target cleavage rate [2]
GGAGACCUUACUAUACAACCUAGUUCCUCA,0.0143 ± 0.0048,0.00334 ± 0.0033
GGAGACGAUACUAUACAACGUACUACCUCA,0.0266 ± 0.0047,0.00525 ± 0.0016
GGAGACCAUACGUAUACAACCUACUACCUCA,0.212 ± 0.035,0.159 ± 0.064
GGAGUAGGAUACUAUACAACCUACUACCUCA,0.145 ± 0.016,0.0546 ± 0.019
GGAGAGGAUACUAUUCAACCUACUACCUCA,0.178 ± 0.011,0.012 ± 0.0057
GGAGUGUAUACUAUACAACCUACUACCUCA,0.167 ± 0.0094,0.0133 ± 0.0057
GGAGUGGAUACUAUACAACCUAGAACCUCA,0.0036 ± 0.0022,0.00464 ± 0.0024
GGAGUGGAUACUAUACUACCUACUACGUCA,0.0586 ± 0.0078,0.00245 ± 0.0017
GGAGUGGUUACUAUACAACCUAGUACCUCA,0.0547 ± 0.01,0.00359 ± 0.0015
GGAGACCUAACUAUACAACCUACUACUCUCA,0.208 ± 0.028,0.00491 ± 0.0044
GGAGUGGAUAAUAUACAACCUACUACCUCA,0.168 ± 0.011,0.0105 ± 0.0047
GGAGAGGAAACUAUACAACGUACUACCUCA,0.0138 ± 0.0051,0.00339 ± 0.0016
GGAGACGAUACUAUACAACCUACUAACUCA,0.0612 ± 0.016,0.00467 ± 0.0021
GGAGACCAUACUUAUACAACCUACUACCUCA,0.132 ± 0.016,0.0757 ± 0.028
GGAGACCAUAGAUUACAACCUACUACCUCA,0.0355 ± 0.0071,0.00655 ± 0.0034
GGAGACCUUACUAUACAACCUACUAUCUCA,0.0879 ± 0.0097,0.00831 ± 0.0039
GGAGAGGAUACUUUACAACCUACUACCUGA,0.0593 ± 0.011,0.00329 ± 0.0017
GGAGACCUAACUAUACAAACUACUACCUCA,0.248 ± 0.025,0.0044 ± 0.0038
GGAGACCAUACUAUUCAACCUACUACGUCA,0.0881 ± 0.013,0.00376 ± 0.0034
GGAGUGGAUACUAUACUACGUACUACCUCA,0.042 ± 0.0043,0.00381 ± 0.0021

Sequence,pre-steady-state target cleavage rate [1],pre-steady-state target cleavage rate [2]
GGAGACCUUACUCUACAACCUACUACCUCA,0.202 ± 0.02,0.0532 ± 0.019
GGAGACCUAACUAUUACAACCUACUACCUCA,0.099 ± 0.023,0.0205 ± 0.0091
GGAGACCAUACUAUUCAACCUACUAGCUCA,0.11 ± 0.019,0.00459 ± 0.0044
GGAGAGGAUACUUUACAACCUACAACCUCA,0.11 ± 0.016,0.00228 ± 0.0015
GGAGAGGAUACUAUACAACCUCUACCUCA,0.0184 ± 0.0033,0.00619 ± 0.0034
GGAGACCUUCACUAUACAACCUACUACCUCA,0.107 ± 0.017,0.00775 ± 0.0054
GGAGACCUUACUAUACAACCUACUGCCUCA,0.0872 ± 0.011,0.00661 ± 0.0029
GGAGUGGAUUCUAUACAACCUACUACCUGA,0.0905 ± 0.012,0.00261 ± 0.002
GGAGACGAUACUAUACAACGUACUACGUCA,0.00557 ± 0.0029,0.00379 ± 0.0014
GGAGACGAUACUAUUCAACCAACUACCUCA,0.00612 ± 0.0026,0.00444 ± 0.002
GGAGUGGAUACUAUACAAGCUAGUACCUCA,0.0743 ± 0.014,0.00287 ± 0.0014
GGAGACCUAAACUAUACAACCUACUACCUCA,0.148 ± 0.018,0.00974 ± 0.0047
GGAGACGAUACUAUACUACCUACUACCUCA,0.2 ± 0.013,0.00925 ± 0.0032
GGAGACCUAUCUAUACAACCUACUACCUA,0.0666 ± 0.0086,0.00487 ± 0.0042
GGAGACCUAACAUACAACCUACUACCUCA,0.0208 ± 0.009,0.0097 ± 0.005
GGAGACCUAACUAUACAACGUAGUACCUCA,0.00851 ± 0.0056,0.00322 ± 0.0027
GGAGAGGUACUAUACAACCUACUACCUCA,0.089 ± 0.0084,0.00824 ± 0.0048
GGAGAGGAUAGUUUACAACCUACUACCUCA,0.0583 ± 0.0089,0.0061 ± 0.0039
GGAGUGGAUACUAUACAACCUACUACCAGA,0.034 ± 0.0071,0.00419 ± 0.0019
GGAGACGAUUCUAUACAACCUACUACCUCA,0.209 ± 0.013,0.0774 ± 0.03

Sequence,pre-steady-state target cleavage rate [1],pre-steady-state target cleavage rate [2]
GGAGACGAUACUAUACAACCAACUACCUCA,0.00952 ± 0.004,0.00552 ± 0.0017
GGAGACCUAACUAUACACCCUACUACCUCA,0.0388 ± 0.013,0.00682 ± 0.0033
GGAGAGGAAACUAAACAACCUACUACCUCA,0.229 ± 0.03,0.00466 ± 0.0036
GGAGACCAUACUAUACAACCUACUACCUA,0.125 ± 0.016,0.0149 ± 0.0065
GGAGAGGAUACUAUUCAACGUACUACCUCA,0.0162 ± 0.0029,0.00415 ± 0.0012
GGAGUGGAUACUAUAUCAACCUACUACCUCA,0.143 ± 0.013,0.0851 ± 0.03
GGAGACGAUACUAUACUACCUUCUACCUCA,0.025 ± 0.0053,0.00418 ± 0.0025
GGAGAGGAUAGUAUACAACCUACAACCUCA,0.037 ± 0.0093,0.00249 ± 0.0021
GGAGUGGAUACUAUACAACCUCUACCUCA,0.0226 ± 0.0033,0.0673 ± 0.023
GGAGUGGAUACUAUACAACCUAACUACCUCA,0.0255 ± 0.0041,0.00456 ± 0.0023
GGAGUGCGAUACUAUACAACCUACUACCUCA,0.206 ± 0.013,0.136 ± 0.044
GGAGUGGAUACUAUACAACCAACUACGUCA,0.00435 ± 0.0018,0.00367 ± 0.0011
GGAGAGGAUAGUAUACAACCUACUACCUGA,0.0327 ± 0.0082,0.00298 ± 0.0022
GGAGACGUAACUAUACAACCUACUACCUCA,0.166 ± 0.018,0.0248 ± 0.0098
GGAGACCUAACUAUACAAGCUACUACCUCA,0.206 ± 0.02,0.00482 ± 0.0028
GGAGACCAUACUAUGCAACCUACUACCUCA,0.174 ± 0.019,0.0164 ± 0.0068
GGAGUGGAUAGUAUACAACCUAGUACCUCA,0.0556 ± 0.0099,0.00264 ± 0.0018
GGAGACGAUACUAUACAACGUACUUCCUCA,0.0234 ± 0.0059,0.00359 ± 0.0013
GGAGUGGAUACGUAUACAACCUACUACCUCA,0.111 ± 0.0099,0.082 ± 0.03
GGAGACCUAACUAUACAACCUACUUCCUGA,0.0081 ± 0.0069,0.00376 ± 0.0037

# Source: the supplement of paper PMC10338343
